PubChem BioAssay AID686970 (National Center for Advancing Translational Sciences (NCATS), 2013)
The campaign covered roughly 360,000 compounds. About 6,000 (1.7%) were called active. About 8% were inconclusive and are not listed. The call rests on the fitted dose curve; in most records, active means well fitted cell-killing curve with a large enough effect; inconclusive means small, poorly fitted or top-dose-only effect, or effect the other way; inactive means flat fitted curve, though single readings scatter. The sample as a whole holds a higher share of actives than the screen did.

assay: qHTS for induction of synthetic lethality in tumor cells producing 2HG: qHTS for the HT-1080-NT fibrosarcoma cell line; details: HT-1080-NT fibrosarcoma viability, CellTiter-Glo ATP luminescence, 48 h; series mostly up to 46.1 µM; activity, negative = less viability: at the top concentration;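 further: NT is the 2HG producing partner of a matched IDH1 knockdown line; nearly all actives have a fitted effect of over 55% in size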;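 on activity, negative = less viability: 0% = DMSO-treated cells and -100% = media-only wells without cells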
Method in brief: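 Read-out is CellTiter-Glo luminescence after 10 minutes at room temperature, following 48 hours' compound treatment of HT-1080-NT cells (750 cells/well, RPMI, 5% FBS, 37 degrees C).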
Potency means the concentration at half of the fitted maximal effect.

| Structure (SMILES) | activity, negative = less viability | Potency |
| --- | --- | --- |
| CCNC(=O)C1(C)CCCN(C(=O)c2ccc3ccccc3n2)C1 (configuration not stated) | 18.6% (inactive) |  |
| N#Cc1ccc(-c2nc3c(Cl)cc(C(F)(F)F)cn3c2Cc2ccccc2C(F)(F)F)cc1 | 13.4% (inactive) |  |
| Nc1c(C(=O)Nc2ccc3c(c2)OCCO3)nnn1Cc1ccccc1 | -20.1% (inactive) |  |
| COc1cc([N+](=O)[O-])ccc1NC(=O)COC(=O)CCOc1ccc(C)cc1 |  | 20.6 µM (active) |
| COC(=O)[C@]12CCCCC=C1N(Cc1ccc3c(c1)OCO3)C(=O)[C@H](CC(=O)NCc1cccs1)C2 | -16.6% (inactive) |  |
| Cc1ccc(N/N=C2\COC(C)(C)CC2=O)cc1 | -1.11% (inactive) |  |
| c1ccc(C(c2ccccc2)N2CCN(Cc3nnnn3C3CCCCC3)CC2)cc1 | -0.131% (inactive) |  |
| Cc1cc2c3ccccc3[nH]c(=O)n2n1 | 15.6% (inactive) |  |
| COc1cccc(/C=N/NC(=O)c2[nH]nc3c2CCc2ccccc2-3)c1O |  | 2.59 µM (active) |
| CCc1ccccc1NC(=O)[C@@H]1CCC(=O)N1C1OC(=O)c2c1ccc(OC)c2OC (some centres not stated) | 0% (inactive) |  |
| c1cc(-c2ccc3[nH]ccc3c2)n2ccnc2c1 | -16.8% (inactive) |  |
| COc1ccc(-c2ccc(Nc3ccc(S(=O)(=O)N4CCCC4)cc3)nn2)cc1OC |  | 11.2 µM (active) |
| COc1cccc(CN(C)CC(O)COC(c2ccccc2)c2ccccc2C)c1 (configuration not stated) |  | 23.1 µM (active) |
| O=S1(=O)CC(N2CCN(Cc3ccccc3F)CC2)CN1Cc1cn(Cc2cccc(C(F)(F)F)c2)nn1 (configuration not stated) | -1.84% (inactive) |  |
| Cc1ccnc(NC(=O)c2ccoc2C)c1 | -27.2% (inactive) |  |
| CN1CCN(C(=O)c2ccc(-c3cc4nc(NCc5cccnc5)n(C)c(=O)c4s3)cc2)CC1 | -6.36% (inactive) |  |
| O=C(NCCS(=O)(=O)N1CCN(c2ccccc2)CC1)c1cc(=O)c2ccccc2o1 | 0.636% (inactive) |  |
| COc1ccc(C(C(=O)NC2CCCCC2)N(C(=O)c2snc(C(N)=O)c2N)c2ccccc2OC)cc1 (configuration not stated) | -16% (inactive) |  |
| O=C(c1ccc(C(F)(F)F)cc1)N1CCC(=O)N([C@H](COCc2ccccc2)Cc2ccccc2)CC1 | -31.2% (inactive) |  |
| COc1cc(OC)c(N2CC(C(=O)Nc3cc(Cl)ccc3N3CCOCC3)CC2=O)cc1Cl (configuration not stated) |  | 5.8 µM (active) |
| COc1ccc(Nc2cc(Sc3ccc(OC)cc3)ncn2)cc1 | -15.5% (inactive) |  |
| CCS(=O)(=O)N1CCCC(C(=O)NCc2ccc(C)cc2)C1 (configuration not stated) | 9.86% (inactive) |  |
| Cc1ccc(NC(=S)N(CCCN2CCC(C)CC2)Cc2ccco2)cc1 | 0.938% (inactive) |  |
| CC1CCN(C(=O)c2ccc(S(=O)(=O)Cc3cc(F)ccc3F)c([N+](=O)[O-])c2)CC1 |  | 11.6 µM (active) |

| Structure (SMILES) | activity, negative = less viability | Potency |
| --- | --- | --- |
| CCCN1CCn2c3c(c4cc(Br)ccc42)CCCC31 (configuration not stated) | 2.41% (inactive) |  |
| COc1ccccc1N1CC(C(=O)Nc2ccc(S(=O)(=O)N3CCOCC3)cc2)CC1=O (configuration not stated) | 11.5% (inactive) |  |
| CC(=O)Nc1ccc(NC(=O)CCCNC(=O)c2ccc(Cl)cc2)cc1 | 7.73% (inactive) |  |
| CC1(C(=O)Nc2cccc3c2CCCC3)CCN1C(=O)CCc1ccc(Cl)cc1Cl (configuration not stated) | -25.8% (inactive) |  |
| CCOc1ccc2[nH]c(=S)sc2c1 | 11.6% (inactive) |  |
| O=C(C(=O)N1CCN(c2ccccc2)CC1)c1ccc2c(c1)OCO2 | 15.8% (inactive) |  |
| COC(=O)C1(C(=O)OC)C[C@H](c2ccccc2)N(Cc2ccccc2OC)[C@@H]1c1ccccc1 | -7.18% (inactive) |  |
| CCOC(=O)c1cc2cc(OC)ccc2n1C1CCN(C)CC1 | -25.5% (inactive) |  |
| COc1cccc2sc(N(CCCN(C)C)C(=O)C(c3ccccc3)c3ccccc3)nc12 |  | 20.6 µM (active) |
| Cc1ccc(O)c(CNc2nc3ccccc3[nH]2)c1 | -12.6% (inactive) |  |
| O=C1CC[C@@H](C(=O)N2CSC[C@@H]2C(=O)Nc2ccc(C(F)(F)F)cc2)N1 | -0.302% (inactive) |  |
| COc1ccccc1NC(=O)C1=C(C)NC(=O)NC1c1ccc(C)s1 (configuration not stated) | 15.5% (inactive) |  |
| CC1(C(=O)NCc2ccc3c(c2)OCO3)CCN1C(=O)Cc1cccc2ccccc12 (configuration not stated) | 0.53% (inactive) |  |
| N#CCCN(C(=O)Nc1ccc(Cl)c(Cl)c1)C1CCCCC1 | -8.99% (inactive) |  |
| CCc1c(N=O)c(-c2ccccc2)n(O)[n+]1[O-] | -3.38% (inactive) |  |
| O=C(C=CC(=O)Nc1ccc(F)cc1F)Nc1ccc(F)cc1F | 7.85% (inactive) |  |
| Cc1ccc(-n2c(SCC(=O)N/N=C/C=C/c3ccccc3[N+](=O)[O-])nc3ccccc3c2=O)cc1 | 4.46% (inactive) |  |
| CC1(C)CCc2cc(S(=O)(=O)N3CCN(c4nc(-c5cccs5)nc5ccccc45)CC3)ccc2O1 | 21.5% (inactive) |  |
| CC(C)CCOc1ccc(C(=O)Nc2cc(S(=O)(=O)N3CCOCC3)ccc2N2CCOCC2)cc1 | 0.747% (inactive) |  |
| Cc1ccc(NC(=O)N2CCC(C(=O)NCc3ccc(F)cc3)CC2)cc1 | 8.01% (inactive) |  |
| Cc1ccc(S(=O)(=O)N2CC[C@H]3[C@@H](C2)C(=O)C[C@@H](c2ccccc2)N3S(=O)(=O)c2ccc(C)cc2)cc1 | 1.59% (inactive) |  |
| Cc1cc(C)cc(NS(=O)(=O)Cc2ccccc2)c1 | -3.43% (inactive) |  |
| Cc1ccc(OCC(=O)Nc2ccc(N3CCN(C(=O)c4ccco4)CC3)cc2)c(C)c1 | -2.23% (inactive) |  |
